A word on the AC50: it is the midpoint of the concentration-response curve, whichever way the signal moves.

The nature of assay [1]: ATG_DR4_LXR_CIS: Attagene CIS-FACTORIAL HepG2 Assay for human Liver X Receptor (LXR), DR4 submotif (AID 2282929). The following applies: HepG2 Attagene DR4 cis-reporter, mRNA transcription; actives raise or lower the signal. The gist of the method: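 Measures endogenous transcription factor activity via a DR4-driven reporter transcript in human HepG2 cells. Compounds incubated 24 h; mRNA quantified by RT-PCR and capillary electrophoresis, analysed as gain or loss of signal versus DMSO.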

The target in assay [2] is Hepatocyte nuclear factor 3-beta (Homo sapiens) (UniProt Q9Y261). The assay can be described thus: ATG_FoxA2_CIS: Attagene CIS-FACTORIAL HepG2 Assay for human Forkhead box A2 (FOXA2) (AID 2282942). As to conditions: HepG2 cis-reporter transcription factor activity, 24 h; actives raise or lower the signal. The gist of the method: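 In transiently transfected human HepG2 cells, promoter-driven reporter mRNA levels after 24 h chemical exposure are determined via RT-PCR with capillary electrophoresis. DMSO serves as baseline for bidirectional fitting.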
Hepatocyte nuclear factor 3-beta (Homo sapiens), sequence (Q9Y261 whole entry, looked up): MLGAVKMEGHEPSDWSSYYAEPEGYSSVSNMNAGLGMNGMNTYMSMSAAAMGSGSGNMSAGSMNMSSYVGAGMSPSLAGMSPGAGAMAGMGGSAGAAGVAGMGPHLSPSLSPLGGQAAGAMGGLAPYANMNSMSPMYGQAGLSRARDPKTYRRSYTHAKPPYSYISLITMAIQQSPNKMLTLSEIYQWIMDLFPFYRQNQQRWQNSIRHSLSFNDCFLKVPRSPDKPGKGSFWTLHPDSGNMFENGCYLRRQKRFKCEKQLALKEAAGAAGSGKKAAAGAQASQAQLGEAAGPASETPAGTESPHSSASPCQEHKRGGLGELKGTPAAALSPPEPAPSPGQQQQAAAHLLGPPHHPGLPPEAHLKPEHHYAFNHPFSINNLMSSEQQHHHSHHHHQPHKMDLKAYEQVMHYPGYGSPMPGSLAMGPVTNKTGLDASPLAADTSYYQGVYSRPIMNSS

Assay [3] concerns the target Hypoxia-inducible factor 1-alpha (Homo sapiens) (UniProt Q16665). The assay can be described thus: ATG_HIF1a_CIS: Attagene CIS-FACTORIAL HepG2 Assay for human Hypoxia Inducible Factor 1 (HIF1A) (AID 2282951). As to conditions: HepG2 Attagene cis-factorial HIF1a reporter transcription; actives raise or lower the signal. The essentials:
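In this multiplexed cell assay, HepG2 cells bearing transfected cis reporters are dosed for 24 h and reporter mRNA is read by RT-PCR plus capillary electrophoresis; signal increases and decreases are both scored against DMSO.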

Assay [4] is described as follows: ATG_RORE_CIS: Attagene CIS-FACTORIAL HepG2 Assay for human RAR-related Orphan Receptor Element (RORE) (AID 2282959). As to conditions: HepG2 Attagene cis-factorial RORE reporter, mRNA; actives raise or lower the signal. The essentials:
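Fluorescence intensity of reporter-specific cDNA fragments, separated by capillary electrophoresis, gives the signal. Source: HepG2 liver cells transiently transfected with cis-element reporters and exposed 24 h; DMSO-normalized bidirectional fit.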

The nature of assay [5]: ATG_Sox_CIS: Attagene CIS-FACTORIAL HepG2 Assay for human SRY-box transcription factor (SOX) (AID 2282960). The following applies: HepG2 Attagene cis-factorial SOX reporter, mRNA; actives raise or lower the signal. The gist of the method: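 After 24 h of chemical treatment, transfected HepG2 reporter cells are lysed for total RNA. Transcript levels come from RT-PCR with labelled primer extension and capillary electrophoresis, analysed bidirectionally versus DMSO.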

The target in assay [6] is Transcription factor Sp1 (Homo sapiens) (UniProt P08047). Put plainly: ATG_Sp1_CIS: Attagene CIS-FACTORIAL HepG2 Assay for human Specificity Protein 1 (Sp1) (AID 2282961). As to conditions: HepG2 Sp1 cis-reporter transcription, actives raise or lower the signal. The essentials: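 Sp1-driven reporter mRNA, read as capillary electrophoresis fluorescence after RT-PCR, in transiently transfected HepG2 cells dosed for 24 h; signal change in either direction relative to DMSO.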
Transcription factor Sp1 (Homo sapiens), sequence (P08047 whole entry, looked up): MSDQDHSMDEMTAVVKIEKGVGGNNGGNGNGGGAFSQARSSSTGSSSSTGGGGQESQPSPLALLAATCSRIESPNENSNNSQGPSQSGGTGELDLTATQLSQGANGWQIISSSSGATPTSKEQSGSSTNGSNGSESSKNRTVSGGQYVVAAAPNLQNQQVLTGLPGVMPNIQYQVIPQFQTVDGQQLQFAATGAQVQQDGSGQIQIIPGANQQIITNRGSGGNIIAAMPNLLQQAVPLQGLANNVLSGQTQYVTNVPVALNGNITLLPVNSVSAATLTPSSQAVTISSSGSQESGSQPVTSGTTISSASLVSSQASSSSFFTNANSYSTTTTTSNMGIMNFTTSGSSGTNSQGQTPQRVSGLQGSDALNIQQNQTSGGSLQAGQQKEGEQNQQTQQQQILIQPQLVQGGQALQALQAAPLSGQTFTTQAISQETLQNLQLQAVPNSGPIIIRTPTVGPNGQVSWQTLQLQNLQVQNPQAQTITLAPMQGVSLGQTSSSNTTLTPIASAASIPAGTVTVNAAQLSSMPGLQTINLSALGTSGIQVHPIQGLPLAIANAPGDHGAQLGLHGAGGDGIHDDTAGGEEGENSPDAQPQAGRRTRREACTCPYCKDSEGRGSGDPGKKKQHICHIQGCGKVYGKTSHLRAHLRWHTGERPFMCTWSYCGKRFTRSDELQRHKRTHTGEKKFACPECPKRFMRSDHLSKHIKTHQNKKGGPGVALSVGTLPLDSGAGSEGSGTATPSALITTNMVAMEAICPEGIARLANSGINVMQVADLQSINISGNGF

A short description of assay [7]: ATG_TA_CIS: Attagene CIS-FACTORIAL HepG2 Assay for human TA Basal Promoter (AID 2282964). As to conditions: HepG2 Attagene CIS-factorial TA basal promoter reporter; actives raise or lower the signal. The essentials:
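Multiplexed mRNA reporter assay, HepG2, 24 h. Reporter cDNA amplified, 6-FAM primer-extended, HpaI-cut, CE-sized; DMSO = negative control and baseline.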

Assay [8] in a line: ATG_TCF_b_cat_CIS: Attagene CIS-FACTORIAL HepG2 Assay for human T-Cell-Factor with beta-catenin (TCF/b-cat) (AID 2282965). As to conditions: HepG2 TCF/beta-catenin cis-reporter transcription, actives raise or lower the signal. The gist of the method:
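Endogenous transcription factor activity is captured through cis-promoter reporter constructs transiently introduced into human HepG2 liver cells. Induced reporter mRNA is measured after 24 h and fitted bidirectionally relative to DMSO.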

Assay [9] is described as follows: ATG_TAL_CIS: Attagene CIS-FACTORIAL HepG2 Assay for human TAL Basal Promoter (AID 2282966).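 Further: background control endpoint measuring basal TAL promoter reporter mRNA not a specific factor.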 The following applies: HepG2 Attagene cis-factorial TAL promoter reporter; actives raise or lower the signal. The essentials: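 In this cell-based multiplex, HepG2 liver cells bearing cis-promoter reporter constructs are dosed for 24 hours. Total RNA is reverse-transcribed and amplified, labelled fragments are sized by capillary electrophoresis, and signal changes are fitted bidirectionally versus DMSO.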

Assay [10] can be described thus: ATG_TGFb_CIS: Attagene CIS-FACTORIAL HepG2 Assay for human Transforming Growth Factor (TGF) (AID 2282967). The following applies: HepG2 Attagene CIS TGFb reporter, mRNA transcription; actives raise or lower the signal. The gist of the method:
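Transcript-level reporter readout: HepG2 transfectants, 24 h exposure, RNA to cDNA, reporter-specific PCR, fluorescent primer extension, capillary sizing against ROX standards. Gain- or loss-of-signal relative to DMSO.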

Assay [11] addresses Transcriptional activator Myb (Homo sapiens) (UniProt P10242). The assay can be described thus: ATG_Myb_CIS: Attagene CIS-FACTORIAL HepG2 Assay for human Myeloblastosis (Myb) Proto-Oncogene Transcription Factor (AID 2282986). As to conditions: HepG2 Attagene CIS-FACTORIAL Myb reporter transcription; actives raise or lower the signal. The gist of the method: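 Fluorescence signals from capillary electrophoresis of RT-PCR-amplified reporter cDNA give the read-out. Cells: HepG2 transfected with multiple cis-regulated reporter units. Exposure lasts 24 hours; DMSO defines baseline for gain or loss of signal.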

Assay [12] addresses Cellular tumor antigen p53 (Homo sapiens) (UniProt P04637). The assay can be described thus: ATG_p53_CIS: Attagene CIS-FACTORIAL HepG2 Assay for human p53 Transcription Factor (AID 2282994). The following applies: HepG2 p53 cis-element reporter, Attagene mRNA; actives raise or lower the signal. The essentials:
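HepG2, transient MRTU transfection (cis promoter elements, endogenous TFs); 24 h dosing; RNA isolation, RT-PCR, 6-FAM primer extension, HpaI digest, CE fluorescence; bidirectional fit vs DMSO.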

Assay [13] can be described thus: CCTE_Harrill_HTTr_Viability_MCF7: CCTE's 6-hour Cell Viability Assessment for the High-Throughput Transcriptomics (HTTr) Platform, in MCF-7 cells cultured in DMEM + 10% fetal bovine serum, Harrill Lab (AID 2284010). The gist of the method: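 Membrane integrity was scored by high-content imaging of propidium iodide dye exclusion after a 6 h exposure across an eight-point dilution series. Data were fitted bidirectionally relative to DMSO as negative control and baseline.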

The nature of assay [14]: CCTE_Harrill_HTTr_Apoptosis_MCF7: CCTE's 6-hour Apoptosis Assessment for the High-Throughput Transcriptomics (HTTr) Platform, in MCF-7 cells cultured in DMEM + 10% fetal bovine serum, Harrill Lab (AID 2284011). The essentials: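 Read-out: CellEvent Caspase 3/7 Green signal by high content imaging, gain-of-signal indicating apoptosis. MCF-7 cells, DMEM + 10% FBS, eight-point dilution series, 6 h exposure. Curves fitted bidirectionally relative to DMSO negative control.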

Assay [15] addresses bovine Estrogen Receptor (ER), ESR1 (gene 407238) (UniProt P49884). Put plainly: NVS_NR_bER: NovaScreen (NVS) Nuclear Receptor Binding Assay for bovine Estrogen Receptor (ER) (AID 2283345; active means hit-call score of the fitted dose curve at least 0.9, where 1 is the maximum;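 further: actives lower the bound radioligand count which means they displace the ER ligand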). The gist of the method:
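Bovine uterine membranes; tritiated or iodinated radioligand; competitive displacement; 18 h; scintillation read; DMSO negative control; 25 uM duplicates, then concentration series for actives.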

Assay [16] is described as follows: ATG_CRE_CIS: Attagene CIS-FACTORIAL HepG2 Assay for human cAMP Responsive Element (CRE) binding protein 3 (AID 2282926). As to conditions: HepG2 CRE cis-reporter, Attagene multiplexed mRNA; actives raise or lower the signal. The gist of the method: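 Endogenous CRE-binding activity in HepG2 is reported through a cis-regulated transfected reporter. Following a day of exposure, mRNA levels are determined by reverse transcription PCR and fluorescent fragment analysis; fits run in both directions versus DMSO.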

Assay [17] in a line: ATG_AP_1_CIS: Attagene CIS-FACTORIAL HepG2 Assay for human Activator Protein 1 (AP-1) (AID 2282931). As to conditions: HepG2 Attagene cis-factorial AP-1 reporter mRNA; actives raise or lower the signal. The gist of the method:
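Bidirectional concentration-response fitting against DMSO controls. Underlying signal: reporter mRNA from cis-promoter constructs in transiently transfected HepG2, measured after 24 h by RT-PCR and capillary electrophoresis.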

The nature of assay [18]: ATG_VDRE_CIS: Attagene CIS-FACTORIAL HepG2 Assay for human Vitamin D Receptor Element (VDRE) (AID 2282968). The following applies: HepG2 VDRE cis-reporter transcription, actives raise or lower the signal. The gist of the method: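 In transiently transfected HepG2 liver cells, gain or loss of reporter mRNA after 24 h exposure is scored relative to DMSO, using fluorescence detection by capillary electrophoresis of RT-PCR products.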

The target in assay [19] is Nuclear respiratory factor 1 (Homo sapiens) (UniProt Q16656). The assay can be described thus: ATG_NRF1_CIS: Attagene CIS-FACTORIAL HepG2 Assay for human Nuclear Respiratory Factor 1 (NRF1) Orphan Gene (AID 2282987). The following applies: HepG2 NRF1 cis-element reporter, Attagene multiplex; actives raise or lower the signal. The gist of the method: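 Transcriptional reporter readout, one component of a 52-endpoint multiplexed HepG2 panel. Exposure 24 h; mRNA detected via RT-PCR and fluorescent capillary electrophoresis; fitting in both directions against DMSO.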
Nuclear respiratory factor 1 (Homo sapiens), sequence (Q16656 whole entry, looked up): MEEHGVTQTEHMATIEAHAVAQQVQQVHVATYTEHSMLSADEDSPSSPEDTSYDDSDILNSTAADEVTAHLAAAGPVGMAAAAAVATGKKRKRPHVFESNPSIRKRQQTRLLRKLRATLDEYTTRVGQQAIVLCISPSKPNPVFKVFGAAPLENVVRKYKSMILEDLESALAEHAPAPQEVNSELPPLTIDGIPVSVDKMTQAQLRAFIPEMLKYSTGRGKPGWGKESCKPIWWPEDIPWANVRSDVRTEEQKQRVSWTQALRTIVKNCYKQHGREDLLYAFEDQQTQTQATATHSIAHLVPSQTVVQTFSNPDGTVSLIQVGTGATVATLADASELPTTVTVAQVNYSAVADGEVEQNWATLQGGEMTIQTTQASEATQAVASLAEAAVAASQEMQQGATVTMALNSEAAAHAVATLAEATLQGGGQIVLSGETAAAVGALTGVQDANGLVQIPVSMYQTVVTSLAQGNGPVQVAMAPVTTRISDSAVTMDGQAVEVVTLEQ

Assay [20] is described as follows: ATG_NFI_CIS: Attagene CIS-FACTORIAL HepG2 Assay for human Nuclear Factor I (NFI) (AID 2282989). As to conditions: HepG2 cis-regulatory reporter, NFI response element transcription; actives raise or lower the signal. The gist of the method: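 After transient transfection of HepG2 with cis-promoter reporter constructs and 24 h dosing, RNA is reverse-transcribed, amplified, 6-FAM end-labelled and HpaI-digested before capillary analysis. Bidirectional curve fitting against DMSO.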

Results filed as inconclusive are left out. Calls of active or inactive are those of the source. How the source made its calls, unless noted: active means hit-call score of the fitted dose curve at least 0.9, where 1 is the maximum; inactive means score below 0.9.

Cellular tumor antigen p53 (Homo sapiens), sequence (P04637 whole entry, looked up): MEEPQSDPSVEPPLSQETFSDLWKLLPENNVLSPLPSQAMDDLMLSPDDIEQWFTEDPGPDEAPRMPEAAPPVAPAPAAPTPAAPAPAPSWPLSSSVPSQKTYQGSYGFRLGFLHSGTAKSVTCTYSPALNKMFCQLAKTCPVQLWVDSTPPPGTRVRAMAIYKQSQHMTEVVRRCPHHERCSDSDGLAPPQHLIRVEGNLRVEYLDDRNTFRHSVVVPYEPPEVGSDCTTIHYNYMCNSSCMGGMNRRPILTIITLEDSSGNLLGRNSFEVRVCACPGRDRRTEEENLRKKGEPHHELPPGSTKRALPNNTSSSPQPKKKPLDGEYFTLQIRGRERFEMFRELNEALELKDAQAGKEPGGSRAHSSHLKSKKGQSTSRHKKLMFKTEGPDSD
bovine Estrogen Receptor (ER), ESR1 (gene 407238), sequence (P49884 whole entry, looked up): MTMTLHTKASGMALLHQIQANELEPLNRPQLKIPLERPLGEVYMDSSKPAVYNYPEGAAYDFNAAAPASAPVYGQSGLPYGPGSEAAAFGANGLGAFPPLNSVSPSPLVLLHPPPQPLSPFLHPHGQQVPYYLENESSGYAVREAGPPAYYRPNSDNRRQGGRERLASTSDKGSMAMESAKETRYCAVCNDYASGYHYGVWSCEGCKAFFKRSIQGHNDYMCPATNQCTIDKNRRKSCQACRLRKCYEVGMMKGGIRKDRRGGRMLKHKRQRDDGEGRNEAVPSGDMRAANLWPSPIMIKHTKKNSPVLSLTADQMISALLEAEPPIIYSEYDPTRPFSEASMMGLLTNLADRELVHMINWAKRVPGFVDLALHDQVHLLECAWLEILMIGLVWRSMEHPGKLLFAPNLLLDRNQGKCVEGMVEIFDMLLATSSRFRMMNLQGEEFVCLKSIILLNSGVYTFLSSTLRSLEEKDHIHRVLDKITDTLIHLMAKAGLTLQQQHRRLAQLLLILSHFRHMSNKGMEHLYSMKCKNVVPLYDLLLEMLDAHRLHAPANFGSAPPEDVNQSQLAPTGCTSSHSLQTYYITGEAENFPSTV
Transcriptional activator Myb (Homo sapiens), sequence (P10242 whole entry, looked up): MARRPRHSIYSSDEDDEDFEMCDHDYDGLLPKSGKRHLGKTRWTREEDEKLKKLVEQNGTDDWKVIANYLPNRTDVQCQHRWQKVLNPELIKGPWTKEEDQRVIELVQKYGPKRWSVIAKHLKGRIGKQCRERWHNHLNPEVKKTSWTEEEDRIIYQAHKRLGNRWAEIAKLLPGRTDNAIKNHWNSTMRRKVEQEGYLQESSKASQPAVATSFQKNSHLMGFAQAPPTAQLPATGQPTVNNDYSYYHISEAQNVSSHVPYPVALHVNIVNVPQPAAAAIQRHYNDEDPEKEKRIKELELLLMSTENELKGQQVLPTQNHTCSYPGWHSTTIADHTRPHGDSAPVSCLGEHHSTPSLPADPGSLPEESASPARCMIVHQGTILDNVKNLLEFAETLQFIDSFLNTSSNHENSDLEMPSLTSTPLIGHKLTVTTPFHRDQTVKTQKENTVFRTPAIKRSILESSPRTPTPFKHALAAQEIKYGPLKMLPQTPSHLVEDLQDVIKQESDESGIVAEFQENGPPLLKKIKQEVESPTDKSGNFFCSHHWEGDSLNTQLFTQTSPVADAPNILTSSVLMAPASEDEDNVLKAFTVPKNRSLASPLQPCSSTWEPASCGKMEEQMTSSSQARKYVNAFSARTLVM
Hypoxia-inducible factor 1-alpha (Homo sapiens), sequence (Q16665 whole entry, looked up): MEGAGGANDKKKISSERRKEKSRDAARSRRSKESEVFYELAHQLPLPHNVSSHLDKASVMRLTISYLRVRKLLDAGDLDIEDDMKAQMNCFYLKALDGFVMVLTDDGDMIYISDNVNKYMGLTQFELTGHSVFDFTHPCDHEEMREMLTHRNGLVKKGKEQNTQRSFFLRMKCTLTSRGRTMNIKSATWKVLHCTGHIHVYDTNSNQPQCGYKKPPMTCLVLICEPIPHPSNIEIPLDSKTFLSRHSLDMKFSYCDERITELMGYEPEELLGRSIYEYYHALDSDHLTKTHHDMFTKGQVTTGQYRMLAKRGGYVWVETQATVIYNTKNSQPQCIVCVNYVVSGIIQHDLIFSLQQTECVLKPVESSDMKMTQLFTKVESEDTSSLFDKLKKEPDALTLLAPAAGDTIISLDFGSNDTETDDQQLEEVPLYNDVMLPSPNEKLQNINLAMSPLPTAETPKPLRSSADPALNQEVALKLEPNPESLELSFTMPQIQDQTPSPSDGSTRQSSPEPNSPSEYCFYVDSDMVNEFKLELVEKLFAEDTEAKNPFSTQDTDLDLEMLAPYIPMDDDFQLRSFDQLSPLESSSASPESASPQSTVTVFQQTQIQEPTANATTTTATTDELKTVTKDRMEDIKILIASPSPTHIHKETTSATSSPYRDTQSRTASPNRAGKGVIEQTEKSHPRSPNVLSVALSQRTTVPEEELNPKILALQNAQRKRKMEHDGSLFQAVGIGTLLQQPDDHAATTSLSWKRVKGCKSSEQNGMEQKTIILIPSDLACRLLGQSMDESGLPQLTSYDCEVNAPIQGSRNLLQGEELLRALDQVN

In the case of `COc1ccc2ccccc2c1`, the compound was called inactive in [1], in assay [2], in assay [3], in assay [4], in assay [5] and in assay [6]. Further, the result in assay [7], in [8], in [9], in [10], in [11] and in assay [12] was inactive. In addition, the outcome in [13] and in [14] was inactive.
As to `CCCCCCCCCCCCSC#N`, the compound was classed as inactive in assay [15].
Consider `CC/C=C/CCO`, for which the result in [16], in assay [1], in [17], in assay [2], in [3] and in assay [4] was inactive. Besides, the compound was called inactive in assay [5], in assay [6], in assay [7], in assay [8], in [9] and in assay [10]. Also, the result in assay [18], in assay [11], in [19], in [20] and in assay [12] was inactive.
As for `Cc1cccc(NC(=S)N(C)C)c1`, the outcome in assay [15] was inactive.
The same measure, in the same setting: the result for `COc1ccc(COC=O)cc1` reads “inactive”.
For the compound `Oc1ccc(Oc2ccccc2)cc1`, the compound was called inactive in assay [16], in assay [17], in assay [2], in [3], in assay [4] and in assay [5]. Also, the compound was called inactive in [6], in [7], in assay [8], in assay [9], in assay [10] and in [11]. The outcome in assay [19], in [20] and in assay [12] was inactive. In addition, the values for the half-maximal activity concentration (AC50) in assay [18] and in assay [15] were 38.4 µM (active) and 11 µM (active), respectively.
`CCO[Si](OCC)(OCC)c1ccccc1`: the result in assay [16], in [1], in [17], in assay [2], in [3] and in assay [4] was inactive. Also, the call in assay [5], in assay [6], in assay [7], in assay [8], in [9] and in assay [10] was inactive. The compound was classed as inactive in assay [18], in assay [11], in assay [19], in [20] and in assay [12].
Turning to `N#CCN(CC#N)CCN(CC#N)CC#N`, the outcome in [16], in [1], in [17], in assay [2], in assay [3] and in assay [4] was inactive. The compound was classed as inactive in assay [5], in assay [6], in assay [7], in assay [8], in assay [9] and in [10]. The result in [18], in [11], in [19], in assay [20] and in assay [12] was inactive.

For the origin of these results see PubChem BioAssay (EPA / NIEHS).
